{
  "source": "the supplement of paper PMC10720658",
  "note": "± gives the standard deviation of the averaged measurements.",
  "data": [
    {"tested_on": "AEK1 (Tb927.3.2440)", "assay": "percent reduction in TR-FRET probe signal relative to DMSO control; higher = stronger displacement of ATP-site probe (binding)", "settings": "1 µM; incubation time 1 h", "units": {"percent reduction in TR-FRET probe signal": "%"}, "values": [
      {"smiles": "O=C(NCCO)c1cccc(-c2cc(Nc3ccc(OC(F)(F)F)cc3)ncn2)c1", "percent reduction in TR-FRET probe signal": "13.3 ± 16"},
      {"smiles": "O=C1NC(=O)C(c2ccccc2[N+](=O)[O-])=C1Nc1ccc(O)c(Cl)c1", "percent reduction in TR-FRET probe signal": "-2.58 ± 9.4"},
      {"smiles": "CCCS(=O)(=O)Nc1ccc(F)c(C(=O)c2c[nH]c3ncc(Cl)cc23)c1F", "percent reduction in TR-FRET probe signal": "-8.04 ± 4.3"},
      {"smiles": "Clc1ccc(C2(c3ccc(-c4cn[nH]c4)cc3)CCNCC2)cc1", "percent reduction in TR-FRET probe signal": "27.3 ± 17"},
      {"smiles": "C[C@@H](Oc1cc(-n2cnc3ccc(CN4CCN(C)CC4)cc32)sc1C(N)=O)c1ccccc1C(F)(F)F", "percent reduction in TR-FRET probe signal": "2.7 ± 0.28"},
      {"smiles": "COc1cc2c(Oc3ccc4[nH]c(C)cc4c3F)ncnc2cc1OCCCN1CCCC1", "note": "[Cediranib (AZD2171)]", "percent reduction in TR-FRET probe signal": "63.4 ± 7.6"}
    ]}
  ]
}
